Tau FP inhib: blocks human tau fibril formation measured by polarization; actives 0.39% (n = 280,000); K18 P301L tau heparin fibrillization, Alexa594 FP, 6 h; P10636; Potency, µM (series often up to 57.7 µM), for inactives: at the top dose activity, negative = inhibition, hits mostly inhibitors; AID 1468; note: nearly all actives have a fitted effect of over 55% in size
Target sequence (P10636 561-689 P618L limits assumed): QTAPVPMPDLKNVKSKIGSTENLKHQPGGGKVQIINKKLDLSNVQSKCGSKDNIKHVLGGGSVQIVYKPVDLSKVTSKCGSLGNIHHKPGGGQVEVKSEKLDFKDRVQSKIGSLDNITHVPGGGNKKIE
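Steps: dispense K18 P301L tau (15 uM plus 0.24 uM Alexa 594 tracer, final) in pH 7 sodium acetate; add compound; add heparin (20 uM final); incubate 6 hr, 37 C; add ThT (30 uM final); after 1 hr ambient, read FP.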
RORgamma inh: blocks mouse ROR gamma transcriptional activity. Drosophila S2 Gal4-RORgamma UAS-luciferase reporter, 20 h. P51450. AID 2551. actives 5.4% (n = 310,000). Potency, µM (titrated, usually from 53.6 µM), for the others: at the top dose activity change, negative = inhibition, hits mostly inhibitors; note: nearly all actives have a fitted effect of over 60% in size
Target sequence (P51450 whole entry, looked up, the tested form may be a part): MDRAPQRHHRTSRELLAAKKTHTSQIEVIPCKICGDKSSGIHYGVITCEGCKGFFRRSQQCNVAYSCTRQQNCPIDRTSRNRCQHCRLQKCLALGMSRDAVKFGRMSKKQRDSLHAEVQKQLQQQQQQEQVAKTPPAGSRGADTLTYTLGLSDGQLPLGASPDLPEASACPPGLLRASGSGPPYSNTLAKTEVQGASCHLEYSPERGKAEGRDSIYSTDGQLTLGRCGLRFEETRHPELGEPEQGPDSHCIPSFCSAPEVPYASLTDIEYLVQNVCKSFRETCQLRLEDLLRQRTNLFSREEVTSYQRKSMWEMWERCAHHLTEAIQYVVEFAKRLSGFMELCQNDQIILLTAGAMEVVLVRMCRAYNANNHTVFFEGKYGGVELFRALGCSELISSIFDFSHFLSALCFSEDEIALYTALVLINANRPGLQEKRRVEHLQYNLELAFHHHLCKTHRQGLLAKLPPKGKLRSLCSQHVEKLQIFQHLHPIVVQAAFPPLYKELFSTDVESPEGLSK
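In this cell-based reporter format, copper sulfate (700 uM final) drives Gal4–ROR gamma fusion expression from a metallothionein promoter in Drosophila Schneider cells; compounds preincubated 1 hr, reporter read after 20 hr at ambient temperature.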
Tau fluor counter: counter-screen for tau fibril formation inhibitors. tau K18 P301L Alexa594 fluorescence, heparin fibrillization. Potency, µM (highest dose often 57.7 µM), inactives show at the top dose activity change, negative = decrease. actives 0.93% (n = 280,000). AID 1463; note: nearly all actives have a fitted effect of over 55% in size
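Human tau K18 P301L (15 uM unlabeled, 0.24 uM Alexa 594-labeled) in 100 mM sodium acetate pH 7 with 20 uM heparin, 6 hr at 37 C. ThT 30 uM added, 1 hr ambient; Alexa 594 FP and total fluorescence read at 555/632 nm.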
Gal4-VP16 FLuc: Gal4-VP16 reporter inhibition counter-screen. AID 2546. Drosophila S2 Gal4-VP16 UAS-luciferase, luminescence, 20 h. Potency, µM (titrated, usually from 53.6 µM), without a hit: at the highest dose activity, negative = inhibition, hits mostly inhibitors. actives 3.5% (n = 310,000);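 note: Gal4-VP16 expression switched on by copper sulfate through the metallothionein promoter; nearly all actives have a fitted effect of over 50% in size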
Tau ThT inhib: tau fibrillization inhibition (ThT binding); P10636; recombinant tau K18 P301L (four-repeat tau fragment), heparin-induced fibrillization, ThT fluorescence; Potency, µM (titrated, usually from 57.4 µM), without a hit: top-dose activity, negative = inhibition, most hits filed as inhibitors; actives 2.1% (n = 270,000); AID 1460; note: nearly all actives have a fitted effect of over 55% in size
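Tau K18 P301L fragment (15 uM unlabeled plus 0.24 uM Alexa 594-labeled) in 100 mM sodium acetate pH 7 with compound, fibrillization induced by 20 uM heparin for 6 hr at 37 C. Thioflavin T (30 uM) added, fluorescence read after 1 hr (ex 450, em 510 nm).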
* hit, by the source's call; ? = inconclusive; . = no result shown; [ ] = dose if it differs, or a comment. A selection: hits, their analogues and other compounds. The true share with any hit is near 7.3%. Calls come from the whole dose curve; as a rule, active = well fitted curve in the direction sought with a large enough effect; inconclusive = small, poorly fitted or top-dose-only effect, or another doubt; inactive = no such curve, though single readings can be large; an effect the other way counts as inactive or inconclusive. % is set by controls: 0 for no effect and ±100 for the full control effect; potency is the fitted concentration of half-maximal effect.

SMILES	Tau FP inhib	RORgamma inh	Tau fluor counter	Gal4-VP16 FLuc	Tau ThT inhib
O=C1C=CC(O)(c2cc(=O)c3c(O)cc(O)cc3o2)C=C1	11µM*	3.2µM*	-25%	2.8µM*	13µM*
Cc1ccc(-n2c(SCC(=O)NCC3CCCO3)nnc2-c2ccoc2C)cc1 (centres undefined)	0%	-14%	-1%	-1%	0%
COc1cccc(Nc2cc(-c3ccccc3)nc(C)n2)c1	-9%	.	28µM*[quencher]	.	?
COc1cccc(-c2c(C(=O)N/N=C/c3cccs3)nnn2-c2nonc2N)c1	.	7.1µM*	.	10µM*	.
S=C(NCc1ccco1)N/N=C/c1ccc(Cl)cc1	-14%	2.5µM*	?	5.6µM*	0%
CCn1c2ccccc2c2nnc(SCC(=O)c3ccccc3)nc21	0%	13µM*	-3%	4%	-1%
CC(=O)Nc1cccc(N=NN2CCOCC2)c1	?	-14%	-15%	-2%	?
CCN1CC2=C(OC(N)=C(C#N)C2c2cccs2)/C(=C/c2cccs2)C1 (centres undefined)	-6%	13%	-25%	12%	16µM*
O=C(Cn1c(=O)n(Cc2nc(-c3ccccc3)no2)c(=O)c2cc3c(cc21)OCO3)Nc1ccc(Cl)cc1	20µM*	.	-11%	.	24%
O=c1[nH]cnc2sc3c(c12)CCCCC3	-2%	19%	-6%	-5%	-2%
CC[C@H](C)[C@H](N)C(=O)N[C@@H](CC(N)=O)C(=O)N1CCC[C@H]1C(=O)N[C@H](C(=O)N[C@@H](Cc1ccc(O)cc1)C(=O)N[C@@H](CCCN=C(N)N)C(=O)N[C@@H](CC(C)C)C(=O)N[C@@H](CCCN=C(N)N)C(=O)N[C@@H](Cc1ccc(O)cc1)C(N)=O)[C@@H](C)CC	.	-18%	.	3%	.
O=C(CSc1nc(-c2ccccc2)ns1)N1CCOCC1	0%	-25%	-15%	-14%[10 µM]	-6%
Nc1nc(-c2cc(O)ccc2[N+](=O)[O-])cc(-c2ccccc2)c1[N+](=O)[O-]	.	?	.	13µM*	.
O=C(Nc1nc2ccc(S(=O)(=O)N3CCCCC3)cc2s1)c1ccncc1	-1%	4%	?	12%	0%
Cc1ccc(S(=O)(=O)N2CCC(C(=O)Nc3ccc(C)c(Cl)c3)CC2)cc1	?	.	?	.	-14%
Cc1ccc2cc(C(c3nnnn3Cc3ccccc3)N3CCc4ccccc43)c(=O)[nH]c2c1 (centres undefined)	-1%	0%	-26%	2%	?
CCCCCCN1C=CC(=C2C(=O)c3ccccc3C2=O)C=C1	7%	23%	2%	-9%	8%
CC(C)c1cnc2c(c1SCC(=O)N1CCCCC1)c(=O)n(C)c(=O)n2C	-5%	.	-7%	.	-8%
O=C(c1cc(-c2ccc(Cl)cc2Cl)on1)N1CCOCC1	5%	10µM*	1%	?	-7%
Cc1c(CCC(=O)O)c(=O)oc2cc(OCc3ccccc3Br)ccc12	.	-40%	.	3.2µM*	.
O=C(CSc1nnc(-c2ccc3c(c2)OCO3)o1)Nc1ncc(Cl)cc1Cl	3%	0.79µM*	-5%	0.56µM*	?
COc1ccc2[nH]cc(CCn3ccc(O)c(C/C=C/c4ccccc4)c3=O)c2c1	?	15%	25µM*[quencher]	-1%	?
C=CCNC(=S)NNC(=O)COc1cccc(Cl)c1	-2%	1.3µM*	5%	8.9µM*	7%
Brc1ccc2c(c1)c1cc(Br)ccc1n2CC1CO1 (centres undefined)	?	4%	-24%	-6%	0%
COCCn1c(C)cc(C(=O)CSc2cc(C)c3ccc(OC)cc3n2)c1C	-10%	6.3µM*	-26%	2.2µM*	?
SMILES	Tau FP inhib	RORgamma inh	Tau fluor counter	Gal4-VP16 FLuc	Tau ThT inhib
S=C(NCCC1=CCCCC1)NCc1ccco1	0%	7.1µM*	-2%	?	2%
Cc1cc(C)nc(N/N=C/c2ccco2)n1	3%	23%	0%	14%	-6%
CN1CCN(S(=O)(=O)c2ccc(NC(=S)NC(=O)c3ccc(Cl)cc3)cc2)CC1	-2%	3.2µM*	-25%	?	-16%
CN(C)CCCN(C(=O)c1ccc(S(=O)(=O)N2CCc3ccccc3C2)cc1)c1nc2c(F)cccc2s1	.	4.5µM*	.	-24%	.
OCCCn1c(-c2ccccc2)n[nH]c1=S	-7%	-45%	1%	-9%	-2%
CNc1nc(C)c([N+](=O)[O-])c(Nc2ccc(OC)cc2)n1	.	-2%	.	3%	.
CCOc1ccc(OCCn2c(=S)[nH]c3ccccc32)cc1	.	5µM*	.	5µM*	.
CCOc1cc(C(N)=O)cc(OCC)c1OCC	-4%	-2%	-4%	-9%	-8%
c1ccc(-c2nc(N3CCOCC3)c3ccccc3n2)nc1	-6%	2.5µM*	-10%	5.6µM*	-21%
COc1ccccc1Nc1nc(-c2sc(NC(=O)CC(C)C)nc2C)cs1	5%	6%	?	-10%	?
COC(=O)C1=C(C)N(c2ccc(Cl)c(Cl)c2)C(=O)C1	3%	4.5µM*	-7%	13µM*	?
O=C(CC(=O)c1cc(Cl)ccc1O)c1ccccc1	-15%	?	-27%	11µM*	?
CCOC(=O)CC(=O)CSc1ncnc2c1nnn2-c1ccc(OC)cc1	-12%	8.9µM*	-10%	-3%	?
Cc1ccc(Cl)cc1NC(=S)N(CCN(C)C)C(C)c1ccccn1 (centres undefined)	0%	10µM*	-3%	0%	-7%
CC1CCN(C(=O)CN2c3ccc(Br)cc3-c3ccccc3S2(=O)=O)CC1	2%	.	-7%	.	-3%
Cc1ccc(OCc2ccccc2Br)c([N+](=O)[O-])n1	.	-18%	.	-1%	.
O=S(=O)(NCc1cccs1)c1ccc(Br)cc1	.	?	.	-1%	.
COc1cc(N=c2ssnc2Cl)cc(OC)c1OC	?	?	-24%	16µM*	20µM*
CC(C)Nc1ccc(-c2nc(-c3ccccn3)no2)cc1[N+](=O)[O-]	-10%	.	6%	.	16%
CC(=O)C1=C(c2ccccc2)NC(=O)NC1c1ccc(O)c(Cl)c1 (centres undefined)	.	3%	.	-1%	.
Nc1ncnc2c1nc(Br)n2[C@H]1O[C@H]2COP(=O)(O)O[C@H]2[C@@H]1O	-4%	3%	-1%	-6%	-1%
COc1cc2[nH]c(=S)n(N(C(C)=O)C(C)=O)c(=O)c2cc1OC	2%	15%	-10%	2%	-12%
COc1ccc(S(=O)(=O)NCC2CC3C=CC2C3)cc1OC (centres undefined)	.	10%	.	-4%	.
CCN(CC)c1cc(C)c2cc(NC(=O)/C=C/c3ccc(C)cc3)ccc2n1	2%	.	16µM*[quencher]	.	?

Source: PubChem BioAssay
